Rows were chosen to be rich in hits. Some 32% of all compounds tested hit in one or more screens of this group.
CYP2C9 activ – increases human cytochrome P450 2C9 activity; activation factor at 5 µM; recombinant CYP2C9, luciferin-H conversion, luminescence; active compounds read high; factor 1 = untreated enzyme, 0 = blocked; hit rate 1.4% among 96,000; P11712; AID 1024;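 active = activation factor of 2 or more for CYP2C9 at a 5 µM dose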;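 note: 0 = sulfaphenazole-blocked wells and 1 = vehicle-only wells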
PostGolgi ctrl – growth of the yeast control strain, post-Golgi counter-screen; efflux-deficient yeast background strain, growth absorbance A615, 16 h; hit rate 5% among 98,000; inhibition, % at 10 µM; AID 738
CYP2C19 act – cytochrome P450 2C19 (human) activation; P33261; recombinant CYP2C19, luciferin-H EGE luminescence; active compounds read high; 0 = fully inhibited enzyme, 1 = untreated enzyme; activation factor at 5 µM; 96,000 tested, under 10 active;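 active = activation factor of at least 2 at 5 µM in the primary screen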;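 note: 0 = wells with 2.5 mM tranylcypromine and 1 = vehicle-only wells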
Target sequence (P33261 whole entry, looked up): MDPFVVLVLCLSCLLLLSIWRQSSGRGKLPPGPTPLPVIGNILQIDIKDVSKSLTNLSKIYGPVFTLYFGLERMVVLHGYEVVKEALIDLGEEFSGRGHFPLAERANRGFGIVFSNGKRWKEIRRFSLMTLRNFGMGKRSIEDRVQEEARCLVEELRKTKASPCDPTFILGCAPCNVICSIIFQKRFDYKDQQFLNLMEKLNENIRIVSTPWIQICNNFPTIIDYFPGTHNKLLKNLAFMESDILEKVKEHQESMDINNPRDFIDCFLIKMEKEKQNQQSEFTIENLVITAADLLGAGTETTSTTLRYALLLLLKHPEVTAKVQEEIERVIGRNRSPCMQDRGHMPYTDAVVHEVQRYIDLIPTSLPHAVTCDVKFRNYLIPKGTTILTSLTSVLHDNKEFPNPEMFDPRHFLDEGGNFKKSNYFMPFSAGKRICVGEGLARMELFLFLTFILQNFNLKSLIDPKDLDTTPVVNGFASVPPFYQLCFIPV
PostGolgi yeast – growth inhibition of a yeast mutant, post-Golgi transport screen; post-Golgi transport phenotypic cell assay; inhibition, % at 10 µM; hit rate 0.9% among 98,000;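 note: yeast cells grown in 1536-well plates; yeast grown about 18 h at 30C before absorbance read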
CYP2C9 inh – inhibitors of human CYP2C9. CYP2C9 Supersomes, luciferin-H conversion, luminescence. inhibition, % at 5 µM. hit rate 20% among 96,000;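 active = blocking of liver enzyme CYP2C9 beyond about 50% at 5 µM, limit read from the data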
CYP2C19 inh – human CYP2C19 inhibition. P33261. CYP2C19 Supersomes, luciferin-H EGE luminescence, 30 min. inhibition, % at 5 µM. hit rate 21% among 96,000;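 active = CYP2C19 inhibition above a set limit at 5 µM in the primary screen, cut at about 50% in these data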;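 note: plate controls were negative control wells for no effect and 2.5 mM tranylcypromine positive control for full effect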
An asterisk follows results filed as active; · = not tested or not shown. Cut-off read from the data, not from the text of the source, unless noted: active = inhibition above about 30%; inactive = the rest.

SMILES	CYP2C9 activ	PostGolgi ctrl	CYP2C19 act	PostGolgi yeast	CYP2C9 inh	CYP2C19 inh
Cc1noc(C)c1COC(=O)C1(c2cccc(F)c2)CCCC1	0.4	11.7	0.6	-4.2	55.8*	36.9
N#CCCn1c(SCC(=O)NCC2CCCO2)nc2ccccc21 (stereo unspecified)	1.3	10.9	0.9	7.3	-31.4	8.9
CN(C(=O)c1ccccc1Cl)C1CCCCC1	0.6	17.9	0.2	-4.0	37.4	75.4*
Cc1c(CCOC(=O)C23CC4CC(CC(C)(C4)C2)C3)sc[n+]1Cc1ccccc1	1.1	33.8*	1.1	-3.4	-11.2	-12.3
O=C(c1ccccc1)c1ccncc1	0.7	-10.1	0.8	-0.8	28.4	20.8
N#CC(c1ccc(Cl)cc1)c1ncc(C(F)(F)F)cc1Cl (stereo unspecified)	0.6	1.5	0.1	14.3	36.2	94.3*
CC1CCN(S(=O)(=O)c2ccc(S(=O)(=O)NCC3COCCO3)cc2)CC1 (stereo unspecified)	1	4.9	0.4	18.5	3.3	60.2*
Cc1ccc(OCC(O)CN2C(=O)NC(C)(C)C2=O)cc1C (stereo unspecified)	0.7	10.3	0.2	0.7	29.1	84.0*
CCOC(=O)N1CCN(S(=O)(=O)c2cc(OCC(N)=O)c(C)cc2Cl)CC1	0.9	2.7	0.5	-2.1	7.0	48.5
O=C(O)C1NCCc2ccccc21 (stereo unspecified)	0.3	6.2	0.7	-0.8	74.0*	31.7
O=c1c2[nH]c3ccccc3c2ncn1CCN1CCCCC1	1.1	7.6	0.9	-3.0	-6.5	14.9
O=C(O)CC(NS(=O)(=O)c1ccc(Br)cc1)c1ccco1 (stereo unspecified)	1.1	2.1	1.1	-6.1	-9.8	-12.3
CCOC(=O)COc1nc(Nc2ccccc2C)nc(N(C)C)n1	0.6	2.2	0.6	-3.6	35.9	35.1
Cc1cc2oc(=O)cc(Cn3ccnc3)c2cc1C	0.4	-11.1	0	-10.3	56.6*	100.4*
COC(=O)C(Cc1cnc[nH]1)NC(=O)C1CCC(=O)N1 (stereo unspecified)	0.9	4.2	1	-0.7	13.6	-0.9
COc1ccccc1NC(=O)CSc1nc2ccccc2n1C(C)=O	0.5	1.0	0.6	-19.6	45.1	39.6
CC1=C(C(=O)NCCCOC(C)C)C2(CCC(C)CC2)OC1=O (stereo unspecified)	0.9	5.9	0.4	-10.7	13.6	63.8*
CC1Cc2ccccc2N1C(=O)CN(C)S(=O)(=O)c1cccc2cccnc12 (stereo unspecified)	1.9	12.3	0.7	3.3	-88.5	27.4
CC(=O)c1cc(-c2ccccc2)n(CCC(=O)NCc2cccs2)c1C	0.5	15.8	0.3	-1.8	54.3*	72.7*
C=CCOC(=O)CN1C(=O)c2ccccc2C1=O	1	7.8	0.4	1.1	1.9	61.1*
CNc1nc(-c2ccccc2)nnc1C(F)(F)F	4.1*	4.0	0.8	10.9	-311.1	24.3
CC(=O)Nc1ccc(Oc2cc(C#N)c(C#N)cc2N2CCOCC2)cc1	0.5	8.7	0.6	-3.0	52.6*	41.6
NC(=O)C1CCN(C(=O)c2ccc(CS(=O)(=O)c3c(Cl)cccc3Cl)o2)CC1	0.9	-2.4	1.1	1.2	8.5	-11.5
O=C(Oc1ccc(-n2cnnn2)cc1)c1ccco1	1	-1.7	0.9	-1.0	4.2	9.2
O=[N+]([O-])c1ccc2c(c1)oc1ccccc12	0.9	5.5	0.8	4.3	7.1	21.4
SMILES	CYP2C9 activ	PostGolgi ctrl	CYP2C19 act	PostGolgi yeast	CYP2C9 inh	CYP2C19 inh
O=C(CC1SC(=Nc2ccccc2)N(CCCO)C1=O)Nc1ccc(Cl)cc1 (stereo unspecified)	0.1	7.3	0.3	2.4	88.2*	73.0*
CC(C)NC(=O)CSc1nncn1-c1ccccc1	1.1	33.3*	1.1	3.8	-7.1	-6.7
COc1cccc(C(=O)Nc2c3c(nn2-c2ccccc2C)CS(=O)C3)c1OC (stereo unspecified)	1	8.5	1	-3.3	4.2	3.5
Cc1nc(C)n(CC(O)COc2ccc3ccccc3c2)n1 (stereo unspecified)	1	1.6	0.3	3.5	-0.9	69.5*
CCCCNC(=O)Nc1nnc(-c2ccccc2)o1	0.8	1.6	0.7	-24.6	24.1	33.6
Cc1ccc(S(=O)(=O)NC(=O)Nc2nnc(C3CC3)s2)cc1	0.9	3.6	1	-6.5	5.1	4.6
O=C(Cc1ccsc1-c1ccccc1)NO	1.2	9.5	0.9	11.8	-17.4	12.3
Cc1ccc(/C=C/C2=Cc3c(sc(NC(=O)CSc4n[nH]c(N)n4)c3C#N)C(C)(C)C2)o1	0.1	-3.0	0.8	-2.7	90.6*	20.2
COc1ccc(NC(=O)CSc2nnc(Cc3cccs3)n2-c2ccc(C)cc2)cc1	0.5	15.2	0.3	6.3	51.2*	72.7*
Cc1ccc(O)c(-c2cc(-c3ccccc3C)[nH]n2)c1	0	86.2*	0.2	-3.7	98.0*	81.6*
Cc1noc(C)c1COC(=O)c1cccc(S(=O)(=O)N2CCCCCC2)c1	0	18.5	0.1	-8.1	96.2*	90.9*
CCOc1cc(C)c(C(C)C)cc1S(=O)(=O)NCc1ccccn1	1.1	18.6	0.8	1.4	-12.5	22.5
O=C(CN1CCC(c2nc3ccccc3[nH]2)CC1)NCc1ccc2c(c1)OCO2	0.7	3.5	0.9	1.4	25.6	6.9
O=c1c2ccc(Cl)cc2[nH]c(=S)n1Cc1cccnc1	0.6	4.3	0.4	5.2	43.8	55.8*
COc1cc(C2C(C#N)=C(N)OC3=C2C(=O)CCC3)cc(OC)c1OC(=O)N1CCOCC1 (stereo unspecified)	0.9	3.6	0.9	9.1	9.3	12.4
Cc1c(Br)c([N+](=O)[O-])nn1C(C)C(=O)NCc1cccnc1 (stereo unspecified)	0.4	2.9	0.2	-7.1	56.8*	76.2*
O=C(Cc1c[nH]c2ccccc12)Nc1nc2ccccc2[nH]1	0.4	17.9	0.5	-0.9	58.3*	54.1*
CCOC(=O)c1cccc(NC(=O)Cn2c(CC(=O)N3CCCC3)nc3ccccc32)c1	0.1	8.8	0.8	0.0	87.9*	17.2
CC1Cc2cc(/C(O)=C3/C(=O)C(=O)N(Cc4ccco4)C3c3cccs3)ccc2O1 (stereo unspecified)	1	1.9	1.1	0.2	-1.7	-9.0
COC(=O)c1cc2sc(Cl)cc2n1CC(=O)Nc1ccc(OC)c(OC)c1OC	0.9	-1.1	0.7	4.3	8.6	27.1
CCC(=O)Nc1cccc(Br)c1	1.1	7.1	1	0.0	-5.1	-1.1
CCC(=O)NCCCCNC(=O)CC	1.1	2.1	1.1	0.8	-7.9	-12.1
COc1cc(NS(=O)(=O)c2ccc(OC)c(OC)c2)cc(OC)c1	0.3	2.1	0	-0.2	73.9*	99.5*
COc1cc(OC)nc(NC(=O)CSc2nc3ccccc3[nH]2)n1	1	-1.6	0.8	-1.1	-4.9	17.0
